The structures appear in SMILES notation. Several values for one entry are separate records, joined by “and”; a condition that tells them apart may be missing. Equal entries are not always repeated. In all, about 650,000 compounds went through this assay and about 6,800 (1%) were called active. This excerpt belongs to a sample that is enriched for actives. A number with no mark means an inactive call. No stated cut-off is given here; in the data, active means activation above about 4.9%; inactive means the rest.

The target of this assay is G-protein coupled receptor 151 (Homo sapiens) (UniProt Q8TDV0). Briefly: activates the human receptor GPR151, primary screen, cell-based, PathHunter beta-arrestin, luminescence (AID 1508602).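 Further: 0% = median of compound wells and 100% = cells with positive control.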 The note with it: PathHunter beta-arrestin GPR151 cells, at 11.2 µM, active compounds read high.
Sequence of G-protein coupled receptor 151 (Homo sapiens) (Q8TDV0 whole entry, looked up): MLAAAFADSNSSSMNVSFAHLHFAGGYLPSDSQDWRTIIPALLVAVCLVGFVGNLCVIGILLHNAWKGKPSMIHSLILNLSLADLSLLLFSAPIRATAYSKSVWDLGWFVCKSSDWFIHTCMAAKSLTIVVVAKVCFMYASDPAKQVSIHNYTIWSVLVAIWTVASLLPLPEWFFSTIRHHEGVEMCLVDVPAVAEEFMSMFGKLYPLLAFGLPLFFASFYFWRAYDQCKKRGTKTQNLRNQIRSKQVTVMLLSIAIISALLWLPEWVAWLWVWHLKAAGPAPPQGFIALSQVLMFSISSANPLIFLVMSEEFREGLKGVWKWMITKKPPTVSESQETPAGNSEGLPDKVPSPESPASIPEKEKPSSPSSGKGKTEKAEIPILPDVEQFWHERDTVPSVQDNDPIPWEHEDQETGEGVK
For `COc1cc2ccccc2cc1C(=O)Nc1nc2ccc3ccccc3c2s1`, the activation is -1.09%.
Take `O=C(O)c1cc([N+](=O)[O-])c(NCc2ccccc2)c([N+](=O)[O-])c1`: the activation was 0.643%.
The result for `COc1cc2c(cc1/C=C(\C#N)c1nc3ccccc3[nH]1)OCO2` reads 0.566%.
In the case of `CC(C)N1CCc2c(sc(NC(=O)Cc3ccccc3)c2C#N)C1`, the activation was 4.91% (active).
`COc1cc(C=O)ccc1OCCOc1ccc(C=O)cc1OC`: the activation was -1.4%.
As to `Fc1ccccc1OCCSc1nc2ccccc2o1`, the activation was 4.92% (active).
For `COc1ccccc1C(=O)N/C(=C/c1ccc2c(c1)OCO2)C(=O)N1CCCCC1`, the activation is 0.0614%.
As to `CCOC(=O)c1sc(NC(C)=O)c(C#N)c1C`, the activation is -1.06% and -0.982%.
In the case of `CCN(CC)S(=O)(=O)c1ccc(C)c(NS(=O)(=O)c2cccc(C#N)c2)c1`, the activation was 5.51% (active).
As for `CCOC(=O)/C(C#N)=C\c1c(C)cc(C)c(COC)c1C`, the activation is 4.44%.
Regarding `Cc1ccc2c(CNCc3ccccc3Cl)c(C(=O)O)n(Cc3ccccc3)c2c1`, the activation was 2.57%.
Turning to `CCOc1ccc2cc(C#N)c(SCC(=O)Nc3ccccc3C(=O)OC)nc2c1`, the activation was -0.792%.
Regarding `CCNC(=O)n1cc(-c2ccnc3ccccc23)c(-c2ccncc2)n1`, the activation was -0.919%.
`CCN(CC)CCNS(=O)(=O)c1ccc(Br)c(C)c1`: the activation was 0.131%.
As to `O=C1CSC2=NCN(c3ccc(I)cc3)CN12`, the activation is 0.445%.
For the molecule `CCOC(=O)NCCCN1CCN(c2ccccc2)CC1`, the activation is 1.63%.
For the molecule `NC(=O)c1ccc(Nc2nccn3c(-c4cccc(F)c4)cnc23)cc1`, the activation is -0.391%.
Consider `CCCCCC(=O)N/N=C(\C)c1ccc(O)cc1`, for which the activation is -1.26%.
On to `Cc1nc([N+](=O)[O-])cn1CC(=O)C12CC3CC(CC(C3)C1)C2`, for which the activation is 0.332%.
Turning to `N#Cc1ccccc1CSc1nc2ccccc2o1`, the activation was -1.07%.
As for `Cc1cc(C)cc(N(C(C)C(=O)Nc2ccc(Cl)cc2)S(C)(=O)=O)c1` (centres undefined), the activation was -1.25%.
For `Cc1ccc(C(=O)COC(=O)c2ccc3nc(-c4ccccc4)c(-c4ccccc4)nc3c2)cc1`, the activation is -0.519%.
Consider `CCOC(=O)C1=C(C)N=c2s/c(=C\c3ccc(OC)c(Br)c3)c(=O)n2C1c1ccc2c(c1)OCO2` (centres undefined), for which the activation was 3.22%.
The result for `CCOC(=O)C(C#N)C(C#N)(C(=O)OCC)C1CCCCC1=O` (centres undefined) reads 2.95%.
Regarding `CCCCNC(=O)C1CCC(=O)N1Cc1ccc(F)cc1` (centres undefined), the activation is 1.65%.
Regarding `O=C1NC(=O)C(=Cc2cc([N+](=O)[O-])cc(Br)c2O)C(=O)N1`, the activation was 0.835%.
For the molecule `CC1=C(C(N)=O)C(c2ccc(F)cc2)n2nc(CCCO)nc2N1` (centres undefined), the activation was 0.25%.
As to `COc1ccc(/C=C\C(=O)NCCc2cc3ccc(C)c(C)c3[nH]c2=O)cc1OC`, the activation is -0.187%.
Take `COc1ccc(C(=O)C2CCN(CC(N)=O)CC2)cc1`: the activation is -1.68%.
Consider `O=C(c1ccc(CNS(=O)(=O)c2ccc(Cl)cc2)cc1)N1CCCC1`, for which the activation is 6.5% (active).
In the case of `CCN1CCN(C(C)C(=O)Nc2cc(C)on2)CC1` (centres undefined), the activation was -5.25%.
For the molecule `COc1cc(-c2ncnn2-c2ccc(Cl)cc2)ccc1OCc1ccccc1`, the activation was -3.78%.
`CC(C)n1c(=O)[nH]c2c(C(N)=O)nc(-c3ccc(-c4ccccc4)cc3)nc21`: the activation is 5.61% (active).
On to `Cc1sc2nc(CN(C(=O)C3CC3)C3CCCC3)[nH]c(=O)c2c1C`, for which the activation is 0.605%.
As to `COc1cc(Br)cc(/C=N/NC(=O)c2cc(-c3ccccc3)n[nH]2)c1O`, the activation is 3.1%.
As to `Cc1cccc(C)c1-n1c(=S)sc2c(=O)n(-c3cccc(Cl)c3)c(SCC#N)nc21`, the activation is 7.07% (active).
Regarding `COc1ccccc1C1C(C#N)=C(N)Oc2n[nH]c(-c3ccc4ccccc4c3)c21` (centres undefined), the activation was -0.23%.
Take `COc1cccc(NC(=O)c2sc3ncn(CC(=O)Nc4ccccc4OC)c(=O)c3c2C)c1`: the activation was 0.463%.
Turning to `CC(C)NC(=O)c1sc(=S)n2c1[nH]c(=O)c1ccc(C(=O)NCCN(C)C)cc12`, the activation is 1.68%.
As to `Cc1csc(NC(=O)CSc2nnc(Cc3cccn3C)n2-c2ccccc2)n1`, the activation was 0.245%.
`Cc1ccc(S(=O)(=O)Oc2ccc(/C=C3\SC(N)=NC3=O)cc2)cc1`: the activation is -0.455%.
With `Cc1[nH]n(-c2nc3c(c(=O)[nH]2)CCCC3)c(=O)c1CCO`, the activation is -1.77%.
Turning to `CCc1ccc(N2N=C(C)/C(=C/c3ccc(-c4ccc(S(N)(=O)=O)cc4)o3)C2=O)cc1`, the activation was -0.641%.
For `CCOc1ccc(N2C(=O)C3C4c5ccccc5C(C(C)O)(c5ccccc54)C3C2=O)cc1` (centres undefined), the activation is 4.96% (active).
In the case of `COCC1CCN(C(=O)c2cc(COc3ccc4ncccc4c3)on2)C1` (centres undefined), the activation is 2.98%.
For `O=C1CSC(c2ccccc2Br)N1c1ccc(F)c(Cl)c1` (centres undefined), the activation is -1.29%.
Take `O=[N+]([O-])c1ccc(Nc2nc(Cl)nc(NCCN3CCOCC3)n2)cc1`: the activation is 3.01%.
The result for `COCCn1cc(C(=O)N2CCCCCC2)c2c3ccccc3n(C)c2c1=O` reads 0.412%; that for `COc1ccc(CC(=O)Nc2ccc(-c3nnc(-c4ccccc4)o3)cc2)cc1`, 7.27% (active).
`CCOC(=O)C(=O)NCC1COc2ccccc2O1` (centres undefined): the activation is 0.866%.
Turning to `CCN(CC)C(=O)C1CCCN(c2cccc(C(=O)NCCc3ccc(OC)cc3)c2)C1` (centres undefined), the activation was -1.08%.
Consider `CCOc1ccc(C(c2sc3nc(C)nn3c2O)N2CCCC2)cc1OC` (centres undefined), for which the activation was 0.827%.
Take `COc1ccccc1Cc1nc(-c2ccc(OC)c(OC)c2)no1`: the activation is 1.66%.
Turning to `O=C1NC(=O)N(c2cccc(Br)c2)C(=O)/C1=C/c1cccc([N+](=O)[O-])c1`, the activation is 1.88%.
On to `CCOc1ccc2c(c1)=C/C(=C\c1[nH]c(=S)[nH]c1O)C(=O)N=2`, for which the activation was -0.225%.
Under `O=C(Cc1ccccc1)N/N=C/c1ccc([N+](=O)[O-])cc1` stands -0.27%; under `CCCCNC(=O)C1(c2ccc(OC)cc2)CCOCC1`, 7.05% (active).
`C/C(CC(=O)Nc1cccc(F)c1)=N\NC(=O)c1cccc(C)c1`: the activation is 0.312%.
Regarding `C[C@H]1Cc2c(COc3ccccc3)nc3c(c2CO1)CN(C(=O)NCc1ccco1)CC3`, the activation was 8.56% (active).
Turning to `Cc1cc(S(=O)(=O)n2cc(-c3cccc(F)c3)c(N)n2)ccc1F`, the activation was 0.532%.
In the case of `CN(Cc1ccccc1)C(=O)c1nc2ccc(-c3cn[nH]c3)cc2s1`, the activation is 5.86% (active).
For the molecule `CCOC(=O)N1CCc2c(sc(NC(=O)CCSc3ccccc3)c2C#N)C1`, the activation was 0.685%.
Under `COc1ccc(C(=O)COC(=O)c2ccc3ccccc3n2)c(OC)c1` stands -0.989%; under `COCc1c(C(=O)N/N=C/c2cccc(F)c2)nnn1-c1nonc1N`, -0.56%.
Turning to `NC(=O)c1ccnc(N2CCc3ccccc3C2)c1`, the activation was 0.149%.
With `Cc1cc2c(c(=O)o1)C(c1cccc(OCc3c(F)cccc3Cl)c1)C(C#N)=C(N)O2` (centres undefined), the activation was 1.06%.
For `O=C(Nc1ccc(Cl)cc1F)c1ccc(SCC(=O)N2CCCCC2)c([N+](=O)[O-])c1`, the activation was 2.3%.
On to `CCCCc1ccc(-c2nc(C=Nc3ccc(C(C)=O)cc3)c(O)o2)cc1`, for which the activation was -0.204%.
The result for `CS(=O)(=O)N(CC(=O)Nc1ccc(F)cc1F)c1cc(Cl)c(Cl)cc1Cl` reads -0.649%.
For `COc1cc(Nc2ccnc(Nc3ccc(N4CCOCC4)cc3)n2)cc(OC)c1OC`, the activation was 5.76% (active).
With `CC1CCN(CC(=O)Nc2ccc(Cl)cc2)CC1`, the activation is -1.21%.
Under `COc1ccc(NC(=O)Cn2c(=O)n(-c3ccc(F)cc3)c(=O)c3sccc32)cc1` stands -0.363%.
Regarding `Cc1ccccc1CC1(CO)CCCN(Cc2ccncc2)C1` (centres undefined), the activation is 5.32% (active).
As to `O=C1OC(c2ccc(Br)cc2)=N/C1=C\c1cc(Br)cs1`, the activation is -0.409%.
As for `O=C(Cc1coc2ccc3ccccc3c12)NC1CCN(Cc2ccccc2)CC1`, the activation was 1.58%.
With `Cc1ccc(CNC(=O)CN(C)S(=O)(=O)c2ccccc2)cc1`, the activation was -0.21%.
For `CC(=O)C1=C(O)C(=O)N(CC#N)C1c1ccc(F)cc1` (centres undefined), the activation is -0.438%.
Under `COc1cccc(OC)c1C(=O)Nc1cc(C(=O)O)ccc1C` stands 1.75%; under `C=CCC(CC=C)(NC(=O)c1ccc([N+](=O)[O-])cc1)c1ccccc1`, 2.8%.
In the case of `Brc1ccc(-c2cc(-c3ccccc3)c3cc(Br)ccc3n2)cc1`, the activation was 1.18%.
Under `Cc1nn(CC(=O)N(CC2CCCO2)C2CCS(=O)(=O)C2)c(C)c1[N+](=O)[O-]` (centres undefined) stands 0.461%; under `CCOC(=O)c1sc(NC(=O)CSc2nnc(-c3ccccc3)o2)c(C#N)c1C`, -0.17%; under `O=C(CN1C(=O)c2ccc([N+](=O)[O-])cc2C1=O)NC(c1ccccc1)c1ccccc1`, 0.498%.
As to `Cc1ccc2nc(/C(C#N)=C/c3ccccc3F)[nH]c2c1`, the activation was -0.301%.
Under `CC(C)c1ccc(Nc2nccn3c(-c4cccc(CO)c4)cnc23)cc1` stands 7.31% (active); under `c1ccc(CSc2ncnc3sc4c(c23)CCCC4)cc1`, 3.13%.
The result for `COc1cc(NC(=O)C2CC(c3ccccc3O)=NO2)c(OC)cc1Cl` (centres undefined) reads 5.74% (active).
The result for `CCOc1cc(CNCc2c(C(=O)O)n(CC)c3cc(OC)ccc23)ccc1OC` reads -1.01%; that for `CC(=O)c1ccc(C(=O)NCC2Cc3cc(Cl)cc(-c4ccncc4)c3O2)s1` (centres undefined), 1.35%.
